Shown are actives, neighbours in structure and some others; about 3.3% of the full set was active somewhere.
SMARCA2 activ = SMARCA2 (BRM) function activators, primary screen, cell-based, luminescence, high throughput. MG213 cells, MMTV-luciferase reporter, dexamethasone, overnight. activation, % at 9.1 µM. 370,000 compounds, 1% hits. AID 652017, 2013; in the data active = activation above about 7.8%
697 NFkB inh = inhibitors of PMA/ionomycin-induced NF-kB reporter, 697 cells, primary screen, B-cell NF-kB inhibitor project, cell-based, luminescence, uHTS. 697 B-cell NF-kB luciferase reporter, 16 h. inhibition, % at 4 µM. 330,000 compounds, 0.33% hits. AID 435022, 2010; in the data active = inhibition above about 35%
esBAF inh = Bmi1 luciferase reporter increase in mESCs, primary screen, esBAF inhibitor project, mouse ES cells, Bmi1 luciferase knock-in, single point; 24 h; 100% = twice the neutral-well signal; reporter increase, % at 12.5 µM; 350,000 compounds, 2% hits; AID 602393, 2012; in the data active = activation above about 40%;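 also: a rise in the Bmi1 reporter signal indicates esBAF inhibition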
Jurkat NFkB inh = inhibitors of induced NF-kB luciferase reporter, primary screen, TCR NF-kB activation inhibitor project, cell-based, luminescence, uHTS. Jurkat, PMA/ionomycin-induced NF-kB luciferase reporter. inhibition, % at 4 µM. 330,000 compounds, 0.53% hits. AID 435003, 2010; in the data active = inhibition above about 50%
Gli-Sufu block = Gli-Sufu pathway antagonists, primary screen, luciferase luminescence, Sufu-KO-LIGHT cells, uHTS; Sufu-KO-LIGHT fibroblasts, Gli luciferase reporter luminescence; inhibition, % at 5 µM; 340,000 compounds, 0.74% hits; AID 588413, 2011;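 active = inhibition above about 55%, limit read from the data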
Hits are given with their value.

Screening CN(C)S(=O)(=O)c1cccc(CSCc2cccc(S(=O)(=O)N(C)C)c2)c1 returned SMARCA2 activ inactive, 697 NFkB inh inactive, esBAF inh inactive, Jurkat NFkB inh inactive and Gli-Sufu block 57.
`CCOC(=O)CSC1=C(C#N)C(C)C2=C(CCCC2=O)N1` (stereo not given) gave SMARCA2 activ inactive, 697 NFkB inh inactive, esBAF inh 62, Jurkat NFkB inh inactive and Gli-Sufu block inactive.
For C[C@@H]1CN([C@H](C)CO)C(=O)Cc2cc(NC(=O)Cn3cnnn3)ccc2O[C@H]1CN(C)Cc1ccccc1 the results were esBAF inh inactive.
For COc1ccc(C2(CNC(=O)c3ccc(OC)c([N+](=O)[O-])c3)CCCCC2)cc1OC the results were SMARCA2 activ inactive, 697 NFkB inh inactive, Jurkat NFkB inh inactive and Gli-Sufu block inactive.
For CS(=O)(=O)c1ccc2nc(NC(=O)c3cc4ccccc4o3)sc2c1 the results were SMARCA2 activ inactive, 697 NFkB inh inactive, esBAF inh 67, Jurkat NFkB inh inactive and Gli-Sufu block inactive.
Screening Cc1ccc(Sc2c(C)[nH]n(C(C)(C)C)c2=O)cc1 returned SMARCA2 activ inactive, 697 NFkB inh inactive, Jurkat NFkB inh inactive and Gli-Sufu block inactive.
Cc1cccc(NC(=O)Nc2cccc(F)c2)n1 was read as SMARCA2 activ inactive, 697 NFkB inh inactive, esBAF inh 68, Jurkat NFkB inh inactive and Gli-Sufu block inactive.
Screening COc1cccc(C(=O)Nc2ccc3c(c2)C(=O)N(C)C[C@@H](OC)[C@@H](C)CN(CC2CC2)[C@@H](C)CO3)c1 returned esBAF inh inactive.
O=C(COc1ccccc1C(=O)c1cnn(-c2ccccc2)c1)Nc1ccc2ccccc2c1 was read as SMARCA2 activ inactive, 697 NFkB inh inactive, esBAF inh 82, Jurkat NFkB inh inactive and Gli-Sufu block inactive.
For COCCCN1C(=O)c2ccc(C(=O)Nc3cccc(OC)c3)cc2C1=O the results were SMARCA2 activ inactive, 697 NFkB inh inactive, esBAF inh inactive, Jurkat NFkB inh inactive and Gli-Sufu block inactive.
COc1cccc(CN(C)C(=O)c2cccc(NC(=O)CC3SC(N4CCCCC4)=NC3=O)c2)c1OC (stereo not given) was read as SMARCA2 activ inactive, 697 NFkB inh inactive, esBAF inh inactive, Jurkat NFkB inh inactive and Gli-Sufu block inactive.
Cc1ccc(NC(=O)C2CCCN(c3ncccn3)C2)c(C)c1 (stereo not given) was read as SMARCA2 activ inactive, 697 NFkB inh inactive, esBAF inh 50.6, Jurkat NFkB inh inactive and Gli-Sufu block inactive.
Screening CC(C)(C)c1csc(NC(=O)C2COc3ccccc3O2)n1 (stereo not given) returned SMARCA2 activ inactive, 697 NFkB inh inactive, esBAF inh 55.1, Jurkat NFkB inh inactive and Gli-Sufu block inactive.
Screening NCC[C@H]1CC[C@@H](NS(=O)(=O)Cc2ccccc2)[C@H](CO)O1 returned esBAF inh inactive.
`COCCNC(=O)c1cc2oc3ccccc3c2n1C` gave SMARCA2 activ inactive, 697 NFkB inh inactive, esBAF inh 72, Jurkat NFkB inh inactive and Gli-Sufu block inactive.
Cc1ccc(O)c(-c2cc(C(=O)Nc3cccnc3)[nH]n2)c1 was read as SMARCA2 activ inactive, 697 NFkB inh inactive, esBAF inh 87, Jurkat NFkB inh inactive and Gli-Sufu block inactive.
For Cc1sc2ncnc(SCC(=O)c3cccs3)c2c1C the results were SMARCA2 activ inactive, 697 NFkB inh inactive, esBAF inh 60, Jurkat NFkB inh inactive and Gli-Sufu block inactive.
For C[C@@H]1CCCCO[C@@H](CN(C)Cc2ccc(C(=O)O)cc2)[C@H](C)CN([C@@H](C)CO)C(=O)c2cc(NC(=O)Nc3cccc4ccccc34)ccc2O1 the results were esBAF inh inactive.
`O=C(NC1CCCC1)c1ccccc1OCc1ccccc1` gave SMARCA2 activ inactive, 697 NFkB inh inactive, esBAF inh inactive, Jurkat NFkB inh inactive and Gli-Sufu block inactive.
`On1c(-c2ccccc2)nc2ccccc21` gave SMARCA2 activ inactive, 697 NFkB inh inactive, Jurkat NFkB inh inactive and Gli-Sufu block inactive.
Screening COc1ccc(SC2=C[C@@]3(O)CC[C@@H](O)[C@@](Sc4ccc(OC)cc4)(C2=O)[C@H]3O)cc1 returned SMARCA2 activ inactive.
Cc1ccc(-c2csc(NC(=O)c3ccno3)n2)cc1 was read as SMARCA2 activ inactive, 697 NFkB inh inactive, esBAF inh 60, Jurkat NFkB inh inactive and Gli-Sufu block inactive.
Screening C[C@H]1CN([C@@H](C)CO)C(=O)c2cc(NS(C)(=O)=O)ccc2O[C@H]1CN(C)Cc1ccc(-c2ccccc2)cc1 returned esBAF inh inactive.
For CC(=O)Oc1cccc(NC(=O)c2ccc3c(c2)C(=O)N(CC(C)C)C3=O)c1 the results were SMARCA2 activ inactive, 697 NFkB inh inactive, esBAF inh 44, Jurkat NFkB inh inactive and Gli-Sufu block inactive.
Screening COc1ccc(N(C(=O)CCl)C(C(=O)NCCc2ccccc2)c2cccs2)cc1Cl (stereo not given) returned SMARCA2 activ inactive and Gli-Sufu block 95.7.
For O=C(NCCc1ccccc1)c1noc2c1CCCCC2 the results were SMARCA2 activ inactive, 697 NFkB inh inactive, esBAF inh 50, Jurkat NFkB inh inactive and Gli-Sufu block inactive.
Cc1ccccc1NC(=O)c1ccc2c(c1)OCCO2 was read as SMARCA2 activ inactive, 697 NFkB inh inactive, esBAF inh 47, Jurkat NFkB inh inactive and Gli-Sufu block inactive.
For N#Cc1ccc(-c2cccnc2)nc1SCC(=O)c1ccccc1 the results were SMARCA2 activ inactive, 697 NFkB inh inactive, esBAF inh 62.8, Jurkat NFkB inh inactive and Gli-Sufu block inactive.
`COc1ccc(CCN2CCCC(CN(C)C(=O)c3ccoc3)C2)cc1` (stereo not given) gave SMARCA2 activ inactive, 697 NFkB inh inactive, esBAF inh 61.9, Jurkat NFkB inh inactive and Gli-Sufu block inactive.
Screening O=C(CN1CCOCC1)N[C@H]1CC[C@H](CCNC(=O)C2CCCCC2)O[C@H]1CO returned esBAF inh inactive.
Cc1cccc(C=CC(=O)c2ccccc2)c1 was read as SMARCA2 activ inactive, esBAF inh 71 and Gli-Sufu block inactive.
For Cc1ccc(C)c(NC(=O)c2cc(-c3ccccc3O)n[nH]2)c1 the results were SMARCA2 activ inactive, 697 NFkB inh inactive, esBAF inh 65, Jurkat NFkB inh inactive and Gli-Sufu block inactive.
O=C(NCCSc1c[nH]c2ccccc12)c1ccc2c(c1)OCO2 was read as SMARCA2 activ inactive, 697 NFkB inh inactive, esBAF inh inactive, Jurkat NFkB inh inactive and Gli-Sufu block inactive.
For Cc1ccc(C(=O)OCC(=O)N2C(C)CCCC2C)cc1S(=O)(=O)N1CCCCC1 (stereo not given) the results were SMARCA2 activ inactive, 697 NFkB inh inactive, Jurkat NFkB inh inactive and Gli-Sufu block inactive.

Bioassay records deposited in PubChem BioAssay by several laboratories.
